In PubChem BioAssay:
Values joined by “and” are separate entries in the source; they are usually repeats but may differ in a detail not shown here. Identical values can stand only once. Active and inactive are the calls of the source.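 The calls were made as follows, unless noted: active = thallium flux through the channel raised or lowered by more than 3 SD from vehicle-only wells, actives on both sides; inactive = the rest.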 Numbered stars: 1 amine (or outer) side, 2 acyl side, 3 side chain; on linkers, the order of the positions; unused ones are H or OH. Bridge positions count the residues as written; N and C are the ends. Square brackets hold non-standard residues; d marks the D form. Peptide text beside a SMILES is read from it. I, II: the chains in the order shown. Actinocin(9to1) = Cc1c2oc3c(C)ccc(C(=O)[*:1])c3nc-2c(C(=O)[*:2])c(N)c1=O; NMeV = CN[CH](C(=O)O)C(C)C; Sar = CNCC(=O)O

Tests used:
[1] = liver-stage malaria parasite growth inhibition, primary screen, cell-based, HepG2, luciferase luminescence, HepG2 viability (AID 624349; in the data active = parasite load remaining mostly below about 12%, no sharp cut-off; inactive = mostly above about 10%;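 also: 100% = mean of DMSO negative control wells on the same plate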); conditions: P. berghei liver stage in HepG2, luciferase luminescence, concentration not given here; parasite load remaining: stronger effect = lower value; viability: measured here: HepG2 viability without parasites
[2] = Cy5 fluorescence interference with SSB-bound oligo, artefact control for HCV NS3 helicase inhibitor project, biochemical, NIH Clinical Collection, E. coli SSB (AID 743268; call rule not given here)
[3] = system: Hepatitis C virus NS3 helicase; assay: HCV NS3 helicase inhibitors, primary screen, biochemical, fluorescence polarization, NIH Clinical Collection (AID 743270; call rule not given here); conditions: NS3 helicase binding to Cy5-dT15 DNA, stronger effect = higher value, concentration not given here
[4] = biological target: Single-stranded DNA-binding protein (Escherichia coli (strain K12)) (UniProt P0AGE0); assay: E. coli SSB displacement from DNA, counter-screen for HCV NS3 helicase inhibitor project, biochemical, fluorescence polarization, NIH Clinical Collection (AID 743271; in the data active = inhibition above about 28%); conditions: stronger effect = higher value, concentration not given here
[5] = fluorescence interference in NS3h assay format, artefact control for HCV NS3 helicase inhibitor project, biochemical, NIH Clinical Collection (AID 743272; call rule not given here;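 also: HCV NS3 helicase with a Cy5 labelled single stranded DNA probe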); conditions: fluorescence interference counterscreen, stronger effect = lower value
[6] = system: Neuropilin-2 / VEGF-C interaction (human); assay: inhibitors of NRP2–VEGF-C binding, biochemical, microplate binding format, z-score (AID 743281; call rule not given here); conditions: microplate NRP2/VEGF-C binding assay; stronger effect = lower value
[7] = modulation of C. elegans fzo-1 (AID 1259413; call rule not given here;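 also: fzo-1 mutant C. elegans worms in liquid wells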); conditions: C. elegans fzo-1 modulator screen, mean read-out; stronger effect = higher value
[8] = survival rescue of mitochondrial mutant cells in low glucose, primary screen, MELAS cybrids, Rieske KO mouse fibroblasts, CellTiter-Glo (AID 1508586;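 active = mean z-score across replicates of 1.96 or higher in either the MELAS or the Rieske mutant cell line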;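 also: z relative to plate mean and SD of compound and empty wells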)
F380Y = assay: modulators of BK channel variants, profiling panel, selectivity assay, cell-based, U2OS BacMam, thallium flux, beta subunits (AID 1259406); conditions: at 30 µM;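 also: initial slope of Thallos dye fluorescence rise after thallium is added; log ratio against the mean of 0.3% DMSO vehicle wells on the same plate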
F380Y/beta1 = assay: as above; conditions: at 30 µM
F380Y/beta2Delta = assay: as above; conditions: at 30 µM
F380Y/beta4 = assay: as above; conditions: at 30 µM
[9] = biological target: Calcium-activated potassium channel subunit alpha-1 (Homo sapiens) + Leucine-rich repeat-containing protein 26 (Homo sapiens) (UniProt Q12791+Q2I0M4); assay: as above; conditions: F380Y/Slo1WT/gamma1, at 30 µM
Calcium-activated potassium channel subunit alpha-1 (Homo sapiens) + Leucine-rich repeat-containing protein 26 (Homo sapiens), sequence (Q2I0M4 whole entry, looked up, one chain of several): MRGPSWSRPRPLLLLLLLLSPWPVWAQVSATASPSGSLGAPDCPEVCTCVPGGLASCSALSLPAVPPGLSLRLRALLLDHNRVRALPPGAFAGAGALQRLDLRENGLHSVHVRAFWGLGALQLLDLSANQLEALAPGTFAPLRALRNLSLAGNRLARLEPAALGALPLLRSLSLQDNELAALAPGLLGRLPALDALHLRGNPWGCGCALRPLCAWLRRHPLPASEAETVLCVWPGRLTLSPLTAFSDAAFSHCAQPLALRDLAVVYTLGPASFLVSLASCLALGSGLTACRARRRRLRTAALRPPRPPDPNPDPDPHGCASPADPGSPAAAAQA

R275C = assay: as above; conditions: at 30 µM
R275C/beta1 = assay: as above; conditions: at 30 µM
R275C/beta2Delta = assay: as above; conditions: at 30 µM
R275C/beta4 = assay: as above; conditions: at 30 µM
R275C/Slo1WT/beta2 = assay: as above; conditions: at 30 µM
[10] = sensitizers of A549 cells to miR-34 induction, primary screen, imaging, A549 dox-inducible miR-34, nuclei and caspase counts (AID 1347080;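 active = compounds whose cell count with miR-34 switched on is under 0.7 times the count with it off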); conditions: A549 miR-34 inducible, Hoechst nuclei count, 48 h
[11] = viability rescue of complex I mutant cybrids, primary screen, cell-based, galactose medium, ATP luminescence (AID 1645843;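 active = z-score of at least 1.8 in each of two replicates, scored against plate mean and spread of sample wells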;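 also: positive z means more ATP and so rescue of galactose-driven cybrid death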); conditions: complex I mutant cybrid cells, 72 h, stronger effect = higher value
[12] = MELAS cybrid survival, CellTiter-Glo 48 h, stronger effect = higher value
[13] = Rieske KO mouse fibroblast survival, CellTiter-Glo 72 h
[14] = stronger effect = lower value, cell number ratio, induced over uninduced
[15] = measured here: relative caspase fold change +Dox/-Dox
[16] = measured here: total cells with miR-34 induction, stronger effect = lower value
[17] = measured here: total cells without miR-34 induction

CCN(CC)C(=O)[C@]1(c2ccccc2)C[C@@H]1CN
71.3%: viability [1]
inactive: parasite load remaining [1] 94.6% | fluorescence ratio [2] 1.07 | inhibition [3] 1.98% | inhibition [4] -3.18% | fluorescence ratio [5] 1.06 | z-score [6] -0.224 | mean signal [7] 248 | z-score [8, 12] -0.406 | log fold change Tl+ flux (F380Y) 0.0604 | log fold change Tl+ flux (F380Y/beta1) 0.0284 | log fold change Tl+ flux (F380Y/beta2Delta) -0.038 | log fold change Tl+ flux (F380Y/beta4) 0.00308 | log fold change Tl+ flux [9] 0.0521 | log fold change Tl+ flux (R275C) -0.00612 | log fold change Tl+ flux (R275C/beta1) -0.0552 | log fold change Tl+ flux (R275C/beta2Delta) -0.0341 | log fold change Tl+ flux (R275C/beta4) 0.0155 | log fold change Tl+ flux (R275C/Slo1WT/beta2) 0.0022
-0.158: z-score [8, 13]

CC12CCC(=O)C=C1CCC1C2CCC2(C)C1CCC2(O)C(=O)CO (stereo not drawn)
63.5%: viability [1]
1.98: fold change [10, 15]
5920: cell count [10, 17]
7560: cell count [10, 16]
inactive: parasite load remaining [1] 47.2% | fluorescence ratio [2] 0.91 | inhibition [3] -4.59% | inhibition [4] 1.18% | fluorescence ratio [5] 0.84 | z-score [6] -0.624 | mean signal [7] 241 | fold change [10, 14] 1.28 | z-score [11] 0.28 | log fold change Tl+ flux (F380Y) -0.0107 | log fold change Tl+ flux (F380Y/beta1) 0.000378 | log fold change Tl+ flux (F380Y/beta2Delta) 0.0311 | log fold change Tl+ flux (F380Y/beta4) 0.00388 | log fold change Tl+ flux [9] 0.0303 | log fold change Tl+ flux (R275C) 0.029 | log fold change Tl+ flux (R275C/beta1) -0.042 | log fold change Tl+ flux (R275C/beta2Delta) -0.0755 | log fold change Tl+ flux (R275C/beta4) -0.0135 | log fold change Tl+ flux (R275C/Slo1WT/beta2) -0.0119

CC(C(O)c1ccc(O)cc1)N1CCC(Cc2ccccc2)CC1 (stereo not drawn)
active: log fold change Tl+ flux [9] -0.0962 | log fold change Tl+ flux (R275C) -0.193 | log fold change Tl+ flux (R275C/beta2Delta) -0.218
inactive: fluorescence ratio [2] 1.03 | inhibition [3] -6.73% | inhibition [4] -4.72% | fluorescence ratio [5] 0.98 | z-score [6] -0.156 | mean signal [7] 233 | z-score [8, 12] -0.121 and -0.969 and -0.489 | z-score [11] -1.16 and -1.04 and -0.25 | log fold change Tl+ flux (F380Y) 0.0449 | log fold change Tl+ flux (F380Y/beta1) -0.0111 | log fold change Tl+ flux (F380Y/beta2Delta) 0.00326 | log fold change Tl+ flux (F380Y/beta4) 0.0228 | log fold change Tl+ flux (R275C/beta1) -0.0365 | log fold change Tl+ flux (R275C/beta4) -0.0303 | log fold change Tl+ flux (R275C/Slo1WT/beta2) 0.00646
-0.18 and -0.279 and 1.18: z-score [8, 13]

O=c1cnn([C@@H]2O[C@H](CO)[C@@H](O)[C@H]2O)c(=O)[nH]1
79.3%: viability [1]
inactive: parasite load remaining [1] 51.8% | fluorescence ratio [2] 0.94 | inhibition [3] -2.84% | inhibition [4] -1.97% | fluorescence ratio [5] 0.89 | z-score [6] -0.659 | mean signal [7] 301 | log fold change Tl+ flux (F380Y) -0.0103 | log fold change Tl+ flux (F380Y/beta1) 0.0132 | log fold change Tl+ flux (F380Y/beta2Delta) -0.027 | log fold change Tl+ flux (F380Y/beta4) 0.00308 | log fold change Tl+ flux [9] -0.026 | log fold change Tl+ flux (R275C) 0.00432 | log fold change Tl+ flux (R275C/beta1) -0.00973 | log fold change Tl+ flux (R275C/beta2Delta) -0.0295 | log fold change Tl+ flux (R275C/beta4) -0.0439 | log fold change Tl+ flux (R275C/Slo1WT/beta2) -0.0257

O=C(OC1C[C@@H]2CC3C[C@H](C1)N2CC3=O)c1c[nH]c2ccccc12 (stereo partly drawn)
72.3%: viability [1]
inactive: parasite load remaining [1] 52.7% | fluorescence ratio [2] 1.02 | inhibition [3] -2.84% | inhibition [4] -2.76% | fluorescence ratio [5] 1 | z-score [6] -0.0143 | mean signal [7] 222 | z-score [8, 12] 0.403 | log fold change Tl+ flux (F380Y) 0.0495 | log fold change Tl+ flux (F380Y/beta1) 0.0612 | log fold change Tl+ flux (F380Y/beta2Delta) 0.0379 | log fold change Tl+ flux (F380Y/beta4) 0.00589 | log fold change Tl+ flux [9] -0.004 | log fold change Tl+ flux (R275C) -0.0531 | log fold change Tl+ flux (R275C/beta1) 0.0632 | log fold change Tl+ flux (R275C/beta2Delta) 0.00308 | log fold change Tl+ flux (R275C/beta4) 0.022 | log fold change Tl+ flux (R275C/Slo1WT/beta2) 0.011
-0.707: z-score [8, 13]

Cc1c2oc3c(C)ccc(C(=O)NC4C(=O)NC(C(C)C)C(=O)N5CCCC5C(=O)N(C)CC(=O)N(C)C(C(C)C)C(=O)OC4C)c3nc-2c(C(=O)NC2C(=O)NC(C(C)C)C(=O)N3CCCC3C(=O)N(C)CC(=O)N(C)C(C(C)C)C(=O)OC2C)c(N)c1=O (stereo not drawn) (I: TVP[Sar][NMeV] / II: TVP[Sar][NMeV]; ester I:1-I:C, II:1-II:C; linker I:N-II:N via Actinocin(9to1); configuration not given here)
inactive: fold change [10, 14] 1.02 | z-score [11] -1.86 | log fold change Tl+ flux (F380Y) -0.0282 | log fold change Tl+ flux (F380Y/beta1) 0.0244 | log fold change Tl+ flux (F380Y/beta2Delta) -0.0313 | log fold change Tl+ flux (F380Y/beta4) -0.0252 | log fold change Tl+ flux [9] -0.013 | log fold change Tl+ flux (R275C) -0.0516 | log fold change Tl+ flux (R275C/beta1) 0.0499 | log fold change Tl+ flux (R275C/beta2Delta) -0.00324 | log fold change Tl+ flux (R275C/beta4) 0.0337 | log fold change Tl+ flux (R275C/Slo1WT/beta2) 0.0757
2570: cell count [10, 17]
1.2: fold change [10, 15]
2640: cell count [10, 16]

O=c1c(O[C@@H]2O[C@H](CO)[C@H](O)[C@H](O)[C@H]2O)c(-c2ccc(O)c(O)c2)oc2cc(O)cc(O)c12
inactive: parasite load remaining [1] 108% | fluorescence ratio [2] 0.94 | inhibition [3] 1.98% | inhibition [4] 15.3% | fluorescence ratio [5] 1 | z-score [6] -0.00792 | mean signal [7] 249 | log fold change Tl+ flux (F380Y) -0.00852 | log fold change Tl+ flux (F380Y/beta1) -0.00723 | log fold change Tl+ flux (F380Y/beta2Delta) -0.0335 | log fold change Tl+ flux (F380Y/beta4) -0.027 | log fold change Tl+ flux [9] -0.0251 | log fold change Tl+ flux (R275C) -0.00833 | log fold change Tl+ flux (R275C/beta1) -0.0329 | log fold change Tl+ flux (R275C/beta2Delta) 0.0189 | log fold change Tl+ flux (R275C/beta4) 0.0212 | log fold change Tl+ flux (R275C/Slo1WT/beta2) -0.0201
61.9%: viability [1]
